Only some compounds are listed: those with a hit (about 5.3% of all), similar ones and a draw of the others.
ALR H2O2 inh – blocks human ALR sulfhydryl oxidase activity. P55789. purified ALR, DTT oxidation, H2O2 HRP-luminol luminescence. inhibition, % (no concentration beside the values). actives 3.8% (n = 290,000). AID 485317;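 active means mean replicate inhibition above about 79%, with every replicate also reaching it, limit read from the data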
Target sequence (P55789 whole entry, looked up): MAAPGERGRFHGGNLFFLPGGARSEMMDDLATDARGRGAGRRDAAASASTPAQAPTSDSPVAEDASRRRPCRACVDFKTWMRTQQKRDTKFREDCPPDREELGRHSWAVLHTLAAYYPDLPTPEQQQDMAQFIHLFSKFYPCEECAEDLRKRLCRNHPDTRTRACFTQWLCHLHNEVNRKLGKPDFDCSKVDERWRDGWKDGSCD
HIF act – HIF pathway transcriptional activation | activation, % at 7.5 µM (by protocol) | actives 0.32% (n = 300,000) | U2OS HRE-luciferase reporter, luminescence; normalized: DMSO 0%, desferrioxamine 100%;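 active means mean activation of at least 10% of the iron chelator positive control signal, with at least half of replicates also reaching 10%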
SUMO Mot1 rescue – SUMOylation pathway inhibition by Mot1-301 growth rescue; S. cerevisiae Mot1-301 growth rescue, ATP luminescence, 38.5C; percent above DMSO median, 100 means doubled; growth rescue, % at 18.8 µM; AID 2716; actives 1% (n = 320,000);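 active means every valid replicate shows activation above 250% relative to neutral control wells; inactive means the rest, any valid replicate at or below 250%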;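 further: OY570 slx delta 5 strain wells were the positive control but not used for scaling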
M18AAP inhibitor – blocks P. falciparum M18 aspartyl aminopeptidase; recombinant PfM18AAP, H-Glu-NHMec fluorogenic cleavage; inhibition, % at 7.35 µM; actives 1.2% (n = 290,000);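 active means inhibition above the campaign mean inhibition over all tested compounds plus 3 SD, cut at about 28% in these data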;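 further: 0% = plate median of test compound wells and 100% = 2 mM ZnCl2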
* hit, by the source's call; . = no result given.

SMILES	ALR H2O2 inh	HIF act	SUMO Mot1 rescue	M18AAP inhibitor
O=C1CCCCCN1CP(=O)(O)CN1CCCCCC1=O	-6	1	564*	-2
N#C/C(=C\c1cccnc1)C(=O)Nc1cccc(Cl)c1	88*	0	4	3
O=C(NNc1ccc(Cl)cc1)c1c(F)cccc1Cl	13	0	108	31*
O=C(c1ccc(-c2ccccc2)cc1)c1ccc([N+](=O)[O-])cc1	-5	0	41	5
CN1C(=O)C(=O)/C(=C(/O)c2ccccc2)C1c1ccccc1 (centres undefined)	2	0	7	1
COc1ccc(S(=O)(=O)N2CCC(C(=O)Nc3cccc(Cl)c3)CC2)cc1OC	15	0	2	4
O=C(NNc1cccc(Cl)n1)c1c(F)cccc1F	.	0	-11	20
Cc1ccc(NC(=O)CSc2nc(NS(=O)(=O)c3ccc(C)cc3)cc(=O)[nH]2)cc1	98*	1	-9	10
CC1CC(C)CN(S(=O)(=O)c2ccccc2[N+](=O)[O-])C1 (centres undefined)	2	0	-9	-15
COc1ccccc1[C@@]1(C)ON(c2ccccc2C(F)(F)F)C1=O	-1	.	326*	.
NC(=O)c1c(NC(=O)c2cccs2)sc2c1CCCCCC2	-9	2	-19	5
Nn1c(=S)[nH]nc(Cc2ccc(O)cc2)c1=O	80*	-2	16	27
CC(C)(C)C1CCC(=NNC(=O)c2cc3c(s2)CCCC3)CC1 (centres undefined)	3	.	542*	-6
Cc1cc(C)n2nc(SCC(=O)Nc3ccc(F)cc3[N+](=O)[O-])nc2n1	.	.	-1	.
Cc1c2c(nc3ccccc13)CC(C)(C)CC2=O	94*	0	11	-2
Cc1ccccc1C(=O)NNc1ncnc2c1cnn2C	43	-1	-8	6
Cc1ccc(S(=O)(=O)Oc2ccc(/C=C3/C(=N)N4C(=NC3=O)SN=C4S(C)(=O)=O)cc2)cc1	98*	.	5	-2
O=C(c1ccccc1)N(Cc1ccc(F)cc1)Cc1nc2ccccc2c(=O)[nH]1	0	0	33	-5
CC(=O)Oc1ccc2nc(-c3ccc(Br)o3)oc(=O)c2c1	80*	0	-18	4
COc1cccc2cc(-c3csc(CCn4nc(C)cc4C)n3)c(=O)oc12	98*	1	-17	5
Cc1ccn2c(-c3n[nH]c(=S)n3C)c(C)nc2c1	95*	.	39	5
O=C(Nc1nonc1-c1ccc(F)cc1)c1ccco1	-1	0	-14	2
COc1ccc(CCNC(=O)CN(c2cc(C)cc(C)c2)S(=O)(=O)c2c(C)noc2C)cc1OC	-19	-1	7	-9
CC(=O)c1cc(NC(=O)c2ccc(Cl)cc2)c(=O)oc1/C=C/N(C)C	97*	1	.	-4
Cc1ccc(C(=O)NCc2ccc3c(c2)OCO3)cc1C	-5	-1	488	-7
SMILES	ALR H2O2 inh	HIF act	SUMO Mot1 rescue	M18AAP inhibitor
CCc1cc2c3c(c1)C1(C(=O)N3C(C)(C)CC2C)C(C#N)=C(N)N2C(=C1C#N)Nc1ccccc12 (centres undefined)	3	0	608*	7
O=C1c2ccccc2C(=O)C2OC12 (centres undefined)	-131	3	-57	29*
CCN(CC)CCN1CCn2c3c(c4cc(C)ccc42)CCCC31 (centres undefined)	99*	1	-7	5
Cc1cccc(N2CCN(C(=O)CCN3C(=S)NC(C)(C)CC3C)CC2)c1C (centres undefined)	.	0	614*	5
O=C1COc2ccc(C(=O)COC(=O)Cc3ccsc3)cc2N1	-6	0	-11	-13
Cc1ccccc1CSc1nnc(C)c(=O)[nH]1	91*	0	-2	4
N/C(=N\OC(=O)c1ccc(Cl)cc1Cl)c1ccncc1	-20	3	265	1
COC(=O)c1ccc2c(c1)SC1=C(CCCC1=O)N2	34	2	-5	14
Cc1ccc(NNC(=O)c2ccno2)cc1C	98*	-1	100	20
COc1cc(/C=N/NC(=S)NCCN2CCOCC2)cc(OC)c1O	99*	0	-22	13
COc1ccc2[nH]c(C(=O)Nc3ccc(C)c(F)c3)cc2c1	-12	4	-6	-7
NC(=O)NC(=O)CC1S/C(=N/N=C2\CSC(=O)N2)NC1=O (centres undefined)	85*	0	-7	25
O=C(NCc1ccco1)c1cccc(Nc2nc3ccc(Br)cc3[nH]2)c1	28	0	131	2
CN1CCN(S(=O)(=O)c2cccc(C(=O)Nc3ccccc3N3CCCC3)c2)CC1	49	0	124	1
CCOc1ccc(/C=N/Nc2ccccn2)cc1OC	86*	3	11	0
O=C(CSc1ncnc2ccccc12)Nc1cccc(S(=O)(=O)N2CCOCC2)c1	98*	0	1	5
CCc1ccc([C@@H]2C[C@H]3CN(Cc4ccccc4OC)C(=O)[C@]34CCCN24)cc1	-17	0	3	-2
CCC(=O)N1c2ccccc2NC2=C(C(=O)CC(C)(C)C2)C1c1cccnc1 (centres undefined)	-5	-2	-7	-1
CCOc1ccc(N2CC(C(=O)Nc3ccccc3F)CC2=O)cc1 (centres undefined)	-16	0	6	1
N#Cc1ccccc1OCC(=O)Nc1c(C(=O)C2CC2)oc2ccccc12	90*	0	-17	-6
CCn1c(=O)c2c3c(sc2n2c(=S)[nH]nc12)CCC3	87*	-1	-8	-6
COC(=O)Cc1nc(Nc2ccccc2)sc1C	99*	-1	15	2
CC(C)(C)c1ccc(-c2c(C(=O)O)c(C(=O)O)c3n2CSC3)cc1	55	0	30	6
CCOc1ccc(/C=N/NC(=O)C(OC)c2ccccc2)cc1 (centres undefined)	-7	-1	2	3
COc1cc(/C=C2\SC(=O)NC2=O)ccc1Oc1ccc([N+](=O)[O-])cc1[N+](=O)[O-]	98*	0	-13	13
SMILES	ALR H2O2 inh	HIF act	SUMO Mot1 rescue	M18AAP inhibitor
Cc1ccc(N2CCN(S(=O)(=O)c3ccc4c(c3)NC(=O)C(C)C(=O)N4)CC2C)cc1 (centres undefined)	97*	0	18	-4
O=C(NCc1ccco1)c1ccccc1NS(=O)(=O)c1ccc(Cl)s1	95*	-8	3	2
COc1ccc(OC)c(NC(=O)C2=C(C)NC(=O)NC2c2cccs2)c1 (centres undefined)	.	.	7	-2
CCc1nnc(SCC(=O)Nc2ccccc2Cl)nc1CC	98*	0	-7	-2
CC(=O)c1cccc(S(=O)(=O)NCCC(=O)NC2CCCCCC2)c1	.	.	-9	.
CC(=O)N1CCN(S(=O)(=O)c2cccc(C(=O)Nc3ccccc3N3CCCC3)c2)CC1	97*	0	10	.
CCOC(=O)c1c(S(=O)(=O)NCC(=O)Nc2ccc(F)cc2)c(C)n(C)c1C	-3	-1	8	0

From PubChem
